Laboratory results as given in PubChem BioAssay.
Calls of active or inactive are those of the source. Unless noted, the rule behind the calls is not given here.

How the values were obtained:
[1] = tested on: XIP peptide (Xip251-270) binding; assay: XIP fragment 251-270 binding compounds – biochemical, small-molecule microarray, fluorescence 635/667 nm, 0.1 µg/mL protein, primary screen (AID 1182); conditions: fluorescent protein binding, 635 nm, higher = more signal, called active from +8 up or from −8 down
XIP peptide (Xip251-270) = assay: compounds binding XIP fragment 251-270 – biochemical, small-molecule microarray, fluorescence 635/667 nm, 0.5 µg/mL protein, primary screen (AID 1183); conditions: fluorescence 635 nm, higher = more signal
[2] = blood-stage malaria parasite viability loss – strain 3D7, DAPI fluorescence, 100 nL, primary screen (AID 1184);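 note: parasites grown inside human red blood cells in medium with human serum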; conditions: P. falciparum 3D7 growth, 3 d, higher = more signal
[3] = target: Homeobox protein Hox-A13 (Mus musculus) (UniProt Q62424); assay: disruptors of Hoxa13 oligonucleotide interaction – biochemical, fluorescence polarization, labeled oligonucleotide, primary screen (AID 1185); conditions: Hoxa13:DNA binding, 15 min, higher = more signal, called active from +8 up or from −8 down
Sequence of Homeobox protein Hox-A13 (Mus musculus) (Q62424 whole entry, looked up): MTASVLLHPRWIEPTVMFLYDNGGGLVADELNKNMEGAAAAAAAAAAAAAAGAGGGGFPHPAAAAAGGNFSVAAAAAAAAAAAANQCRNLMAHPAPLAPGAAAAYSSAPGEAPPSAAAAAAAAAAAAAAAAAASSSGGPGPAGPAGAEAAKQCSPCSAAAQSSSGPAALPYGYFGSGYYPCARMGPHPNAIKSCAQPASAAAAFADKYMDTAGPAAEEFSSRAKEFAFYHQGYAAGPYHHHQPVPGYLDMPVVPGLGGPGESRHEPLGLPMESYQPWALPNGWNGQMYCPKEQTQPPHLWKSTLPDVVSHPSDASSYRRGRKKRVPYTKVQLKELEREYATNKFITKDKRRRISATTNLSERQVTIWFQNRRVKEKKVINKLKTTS

[4] = blockers of DNA damage checkpoint Chk1 activation – imaging, HeLa, hydroxyurea, phospho-Chk1 antibody, percent positive cells, primary screen (AID 1186); conditions: hydroxyurea-induced phospho-Chk1 immunofluorescence imaging, higher = more signal
[5] = blockers of DNA damage checkpoint Chk1 activation – imaging, HeLa, hydroxyurea, phospho-Chk1 nuclear intensity, primary screen (AID 1187); conditions: hydroxyurea-induced phospho-Chk1 immunofluorescence imaging, higher = more signal

Row | SMILES | composite z-score [1] | composite z-score (XIP peptide (Xip251-270)) | z-score [2] | z-score [3] | z-score [4] | z-score [5]
1 | CCCC=C(CCC)[C@@H](NS(=O)(=O)CC12CCC(CC1=O)C2(C)C)c1ccc(C(=O)OC)cc1 (some centres undefined) | -0.341 (inactive) | 0.316 | -0.384 | -2.11 (inactive) | -0.225 (inactive) | -0.276 (inactive)
2 | O=C1C2C=CC(C(O)c3cccc(O)c3)N(Nc3ccc([N+](=O)[O-])cc3)C2C(=O)N1c1ccccc1 (centres undefined) | -0.232 (inactive) | 0.342 | 1.25 | -3.9 (inactive) | 0.181 (inactive) | -0.322 (inactive)
3 | COCC(=C=CC[C@H](O)c1ccc(CO)o1)CCO | -0.224 (inactive) | 0.297 | 1.08 | -3.75 (inactive) | 0.625 (inactive) | 0.295 (inactive)
4 | COc1ccc(CCNC(=O)[C@@]2(c3ccc([N+](=O)[O-])cc3)CC(=O)N(C3CCCCC3)[C@@H]2c2ccc(CO)cc2)cc1 | 1.48 (inactive) | 0.662 | -0.171 | -4.2 (inactive) | -0.192 (inactive) | 0.0527 (inactive)
5 | CS(=O)(=O)CCOC(=O)C1=CC(c2ccc(CO)cc2)=CC(C2CC2)N(Cc2sc3ccccc3c2Cl)C=C1C(=O)OCCS(C)(=O)=O (centres undefined) | 0.766 (inactive) | 0.492 | -3.02 | 0.0711 (inactive) | -0.27 (inactive) | 0.137 (inactive)
6 | NC(=O)NCC#Cc1ccc2c(c1)[C@]1(C(=O)N2)[C@H](C(=O)N2CCN(c3ncccn3)CC2)[C@H]2C(=O)O[C@H](c3ccccc3)[C@H](c3ccccc3)N2[C@@H]1c1ccc(O)cc1 | -0.0728 (inactive) | 0.58 | 1.79 | -1.83 (inactive) | 0.161 (inactive) | 0.359 (inactive)
7 | COc1ccc(CCNC(=O)[C@@]2(Sc3ccc(C)cc3)CC(=O)N(Cc3ccccc3C(F)(F)F)[C@@H]2c2ccc(CO)cc2I)cc1 | 0.232 (inactive) | 0.853 | -0.77 | -2.7 (inactive) | 0.17 (inactive) | 0.68 (inactive)
8 | COc1cc2c(cc1O)C(c1cccs1)N(Cc1cc3c(cc1Br)OCO3)CC2 (centres undefined) | -0.177 (inactive) | 0.867 | -1.57 | -1.01 (inactive) | -0.117 (inactive) | 0.128 (inactive)
9 | COC(=O)[C@@]1(Cc2ccccc2)[C@H]2c3cc(C(=O)N4CCCC4)n(CCc4ccccn4)c3C[C@H]2CN1C(=O)c1ccccc1 | 1.44 (inactive) | 0.663 | -1.25 | -5.78 (inactive) | 0.249 (inactive) | 0.491 (inactive)
10 | CC(C)NC(=O)[C@@]1(c2ccc([N+](=O)[O-])cc2)CC(=O)N(C2CCCCC2)[C@@H]1c1ccc(CO)cc1 | 1.15 (inactive) | 0.786 | -0.385 | -3.11 (inactive) | 0.127 (inactive) | 0.0865 (inactive)
11 | CC(C)N1C(=O)C[C@@](C(=O)NC2CC2)(c2ccc([N+](=O)[O-])cc2)[C@H]1c1ccc(CO)cc1 | 0.65 (inactive) | 0.396 | -1.15 | -1.81 (inactive) | 0.254 (inactive) | 0.529 (inactive)
12 | Oc1ccc2cc[n+](Cc3cc4c(cc3Br)OCO4)cc2c1 | 0.425 (inactive) | 0.135 | 0.0298 | -8.63 (active) | 0.12 (inactive) | 0.225 (inactive)
13 | O=C(Cc1ccccc1)[C@H]1C2C=CCCC(c3ccccc3)=C2CN1Cc1ccccc1 (some centres undefined) | 1.11 (inactive) | -0.0929 | 0.979 | -2.16 (inactive) | -0.171 (inactive) | 0.213 (inactive)
14 | C=CCC(OC(C)=O)[C@@H]1[C@@H](N(Cc2cc3ccccc3o2)C(=O)Cc2ccc(F)cc2)c2cc(OCCCO)ccc2N1C(=O)Cc1ccc2ccccc2c1 (some centres undefined) | -0.0865 (inactive) | -0.507 | 0.694 | -1.9 (inactive) | 0.725 (inactive) | 0.113 (inactive)
15 | CCC#CCN(Cc1ccccc1Br)[C@H](/C=C/C1CC1)[C@@H](O)Cc1ccccc1 | -0.243 (inactive) | 0.0059 | -3.17 | -0.634 (inactive) | -0.887 (inactive) | -0.875 (inactive)
16 | CCCC1(C(=O)OC)C=C2C(=C(C)C(=O)C2C)CN1 (centres undefined) | -1.06 (inactive) | -0.527 | 0.43 | -4.88 (inactive) | 0.779 (inactive) | 0.909 (inactive)
17 | COc1cccc(C)c1NC(=O)O[C@H]1[C@H](OC(=O)Nc2ccccc2-c2ccccc2)[C@H](OC(=O)Nc2ccccc2-c2ccccc2)[C@@H](OC)O[C@@H]1CO | 0.201 (inactive) | 0.729 | -2.51 | -1.28 (inactive) | -0.8 (inactive) | -1.12 (inactive)
18 | C=CCNC(=O)[C@@H]1[C@H]2C(=O)O[C@H](c3ccccc3)[C@H](c3ccccc3)N2[C@H](c2ccc(OCCO)cc2)[C@@]12C(=O)N(C(=O)OCCOC)c1ccc(C#Cc3ccc(OC)cc3)cc12 | 0.448 (inactive) | 0.589 | -2.07 | -0.573 (inactive) | 0.0644 (inactive) | 0.22 (inactive)
19 | CC(=O)N1CC2(CC2)CC1c1ccccc1 (centres undefined) | 0.485 (inactive) | 0.915 | -0.0608 | -1.06 (inactive) | 0.465 (inactive) | 0.444 (inactive)
20 | O=C(NCCN1CCOCC1)[C@@H]1c2ccccc2C(=O)N(Cc2ccccc2Cl)[C@H]1c1ccc(CO)cc1 | -0.121 (inactive) | -0.209 | -0.879 | -4.26 (inactive) | -0.0685 (inactive) | 0.227 (inactive)
21 | Cc1ccc(S[C@]2(C(=O)NCC(F)(F)F)CC(=O)N(Cc3cc(C(F)(F)F)cc(C(F)(F)F)c3)[C@@H]2c2ccc(CO)cc2I)cc1 | 1.46 (inactive) | 0.981 | -0.609 | -2.68 (inactive) | 0.427 (inactive) | 0.684 (inactive)
22 | O=C1CS(=O)(=O)C(c2cccc([N+](=O)[O-])c2)N1c1ccccc1 (centres undefined) | 0.784 (inactive) | 0.263 | 0.66 | 0.011 (inactive) | -0.346 (inactive) | -0.291 (inactive)
23 | [N-]=[N+]=Nc1ccccc1C[C@]1(C(=O)NCC(O)CO)COC(c2ccc(OCCCO)cc2)=N1 (some centres undefined) | -0.0462 (inactive) | 0.106 | -1.57 | -6.04 (inactive) | 0.0856 (inactive) | 0.636 (inactive)
24 | CC1CC/C=C\[C@H]2OC34C=CCN(C(C)C)C(=O)[C@H]3N(CCO)C(=O)[C@@H]4C2C(=O)O1 (some centres undefined) | -0.319 (inactive) | -0.472 | -1.22 | -2.91 (inactive) | 0.147 (inactive) | 0.0498 (inactive)
